SKKanGAS inh: SKKanGAS growth inhibition; inhibition, % at 7.5 µM; 300,000 compounds, 1.3% hits; S. pyogenes SKKanGAS, kanamycin growth, BacTiter-Glo, 6 h;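 active = mean replicate score, as percent of positive control median, at least 50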;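 note: strain carries kanamycin resistance gene driven by streptokinase promoter and grows in 40 µg/ml kanamycin; loss of luminescence reflects streptokinase promoter inhibition or plain growth inhibition; 0% = median of DMSO wells and 100% = positive control at its reference dose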
tim10-1 inh: tim10-1 yeast growth inhibition; inhibition, % at 20 µM; AID 463190; S. cerevisiae tim10-1 ts strain growth, BacTiter-Glo, 24 h; 330,000 compounds, 2.2% hits;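 active = inhibition of at least 40%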;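 note: mutant grown at 25 °C; 0% = DMSO wells with yeast and 100% = wells holding no yeast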
NALP3 yeast inh: inhibitors of NALP3 inflammasome in yeast; Yeast reconstituted NLRP3/ASC/caspase-1, beta-gal luminescence, 24 h; inhibition, % at 10 µM; 330,000 compounds, 0.39% hits; AID 2825;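 active = inhibition of 50% or more; inactive = inhibition below 50%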;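 note: plate controls were induced DMSO wells for no effect and uninduced yeast grown without galactose for full effect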
tim23-1 inh: tim23-1 yeast growth inhibition; S. cerevisiae tim23-1 growth, BacTiter-Glo luminescence, 24 h; 330,000 compounds, 1.3% hits; inhibition, % at 20 µM;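 active = growth inhibition of the mutant yeast at or above 50%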;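 note: temperature-sensitive mutant grown at 25 °C; plate controls were DMSO-treated mutant yeast for no effect and medium wells lacking yeast for full effect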
TIM10 inh: inhibits growth of TIM10 yeast strain; S. cerevisiae TIM10 strain growth, BacTiter-Glo luminescence, 24 h; inhibition, % at 10 µM; 330,000 compounds, 1.4% hits; AID 463195;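 active = inhibition of 40% or more at the single tested concentration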;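 note: wild-type TIM10 isogenic control strain grown at permissive 25 °C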
PfHsp90 set2: reduces growth (ATP signal) of yeast expressing P. falciparum Hsp90. S. cerevisiae expressing PfHsp90, BacTiter-Glo ATP, 48 h; yeast lacking PDR1 and PDR3 efflux regulators. inhibition, % at 9.4 µM. 310,000 compounds, 0.32% hits. AID 504621;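 active = every replicate shows inhibition above about 80%, whatever the replicate mean, limit read from the data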;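 note: 0% = DMSO neutral controls and 100% = 20 µM radicicol positive controls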
An asterisk follows results filed as active; · = not tested or not shown; + = active, no number; ! = not active in a repeat. Only some compounds are listed: those with a hit (about 4.6% of all), similar ones and a draw of the others.

SMILES | SKKanGAS inh | tim10-1 inh | NALP3 yeast inh | tim23-1 inh | TIM10 inh | PfHsp90 set2
Clc1ccc2[nH]c3c(c2c1)CCc1cn[nH]c1-3 | 39 | 0 | 12 | 21 | 28 | 110*
COC(=O)CCN(Cc1ccccc1)S(=O)(=O)c1ccccc1Br | · | 15 | · | 43 | -15 | 18
O=C(Nc1cccc(Cl)c1)NC1CCN(C2CCCCC2)C1 (configuration not stated) | -4 | 15 | 16 | 3 | 3 | -17
NNC(=O)c1ccc(N2CCCCCC2)c([N+](=O)[O-])c1 | 4 | 33 | 10 | 34 | 13 | 13
CCN1CCN(C(=O)c2cn(CCOC)c(=O)c3c2c2ccccc2n3C)CC1 | -6 | 6 | 0 | -12 | 2 | 23
Fc1ccc(N/N=C/c2ccncc2)c(F)c1 | 0 | -11 | 19 | 17 | 8 | -3
N=C1C(c2nc3ccccc3c(=O)[nH]2)=C(O)CN1CCO | 1 | 22 | 10 | 42 | 1 | -16
Cc1ccc(C)c(S(=O)(=O)N2CCCOC2CNC(=O)C(=O)NC2CC2)c1 (configuration not stated) | 2 | -6 | 8 | -8 | -3 | 12
CN(/N=C/c1ccc(Cl)cc1Cl)c1ncc(Cl)cc1C(F)(F)F | 76* | -13 | 14 | -24 | -22 | 0
Brc1ccc(-c2ccc(/C=N/Nc3nc4ccccc4[nH]3)o2)cc1 | 89* | 16 | 9 | -5 | -27 | 20
Cc1[nH]n2c(=O)cc(-c3ccc([N+](=O)[O-])cc3)nc2c1-c1ccccc1 | 102* | 16 | 9 | 18 | 13 | 10
CCOC(=O)c1cnc(-n2nc(C)cc2C)nc1NNc1nc(C)cc(C)n1 | 80* | 21 | 4 | -1 | -16 | -3
O=C(Cn1nnc(-c2cc(C(F)(F)F)cc(C(F)(F)F)c2)n1)NNC(=S)Nc1ccc(Cl)cc1 | 78* | 24 | 1 | 10 | 19 | -58
Cn1c(=O)c2c(SCc3cccnc3)nc(CC(C)(C)C)nc2n(C)c1=O | -2 | 23 | 7 | 48 | -11 | -27
Cc1cc(/C=C2\SC(=O)N(C)C2=O)c(C)n1-c1ccc(O)cc1 | 88* | 14 | 13 | 44 | 19 | 15
CCn1cc(C(C)NC(=O)COc2ccc(Cl)cc2C)c(C)n1 (configuration not stated) | 9 | 27 | 6 | 7 | -11 | -18
CC(C)NC(=O)CCCN1C(=O)c2ccccc2Sc2ncccc21 | 1 | 12 | 17 | 8 | -15 | 19
COc1ccc(N=Cc2cc(Cl)ccc2O)cc1Cl | -2 | 24 | -10 | 35 | 17 | 23
CC(C)(C)OC(=O)NCCCC[C@H](NC(=O)c1[nH]cnc1C(=O)Nc1ccc(Cl)cc1)C(=O)OC(C)(C)C | 57* | 4 | 4 | 6 | 9 | -14
C[C@@]12C(=O)Nc3ccc(F)cc3C(=O)N1[C@H]1c3ccccc3OC[C@@H]1[C@@H]2c1ccccc1 | · | -3 | 1 | 46 | -1 | +
Cc1ccc(C(=O)NNC(=S)NC(=O)c2ccccc2)cc1 | 99* | -4 | 47 | 21 | 25 | -5
O=C(CCl)c1ccc2[nH]c(=O)oc2c1 | -1 | -6 | -18 | 11 | -9 | -9
O=C(COC(=O)c1nc(Cl)ccc1Cl)NC1CCCCCC1 | 11 | 28 | 29 | 24 | 6 | -69
O=C(O)c1ccc(N=Nc2c(O)[nH]c3ccc(Br)cc23)cc1 | 71* | 7 | 10 | 8 | -1 | 10
COc1ccc(-c2csc(/C(C#N)=C\c3ccc(O)c([N+](=O)[O-])c3)n2)cc1OC | 95* | 7 | 31 | 1 | 12 | -8
SMILES | SKKanGAS inh | tim10-1 inh | NALP3 yeast inh | tim23-1 inh | TIM10 inh | PfHsp90 set2
Cc1cc(/C=C2\SC(=S)N(C)C2=O)c(C)n1-c1cccc(O)c1 | 91* | -3 | 31 | -1 | 24 | -7
CCN1CCN(C2=C(NS(=O)(=O)c3ccccc3)C(=O)c3ccccc3C2=O)CC1 | 3 | 4 | 26 | 9 | 15 | 7
COC(=O)c1ccc(NC(=O)c2cn(-c3ccccc3)nc2-c2ccncc2)cc1 | 8 | -24 | 23 | -20 | -24 | 89*
CC(=O)Nc1ccc(NS(=O)(=O)c2cccc3nonc23)cc1 | -18 | 8 | 8 | 3 | -8 | -25
CCc1nnc(NC(=O)C2COc3ccccc3O2)s1 (configuration not stated) | 2 | 22 | 10 | 28 | 9 | 18
Nc1ccc(C(=O)N2CCN(S(=O)(=O)c3ccc(Cl)s3)CC2)cc1[N+](=O)[O-] | 2 | 19 | 36 | 24 | 8 | -10
COc1cc2nc(Nc3ccc(C)c(Cl)c3)nc(N)c2cc1OC | -13 | 37 | 12 | 25 | 7 | 17
Cc1ccc(Cl)cc1NC(=O)C(=O)N/N=C/c1ccc2c(c1)OCO2 | · | 27 | -6 | 1 | 4 | -5
COc1cc(OC)c(NC(=O)c2sc3ncn(CC(=O)N4CCN(c5ccccn5)CC4)c(=O)c3c2C)cc1Cl | 50* | -12 | 14 | -19 | -6 | -5
COc1ccc(C2c3ccc4ccccc4c3Oc3ncn(CCN4CCOCC4)c(=N)c32)cc1 (configuration not stated) | 4 | 31 | 2 | -4 | 11 | -9
Cc1cc(C)cc(-n2cccc2/C=C2/C(=N)N3C(=NC2=O)SN=C3S(C)(=O)=O)c1 | 71* | 24 | 8 | 26 | 18 | -4
CCCCN1C(=S)NC[C@@H]1Cc1ccccc1 | 6 | 28 | 19 | 29 | 4 | 23
CC(=O)Oc1cc2c3c(c1)/C(=C1/SC(=S)NC1=O)C(=O)N3C(C)(C)C=C2C | 82* | 26 | 21 | 37 | 6 | -7
O=C(Nc1ccc(Br)cc1)c1cccc(-n2cnnn2)c1 | -5 | -15 | 11 | 3 | 18 | 5
O=C(Nc1nc2ccc(SC(F)F)cc2s1)c1ccc(NS(=O)(=O)c2ccc(F)c(F)c2)cc1 | 114* | 12 | 7 | 3 | 8 | -112
O=C(c1cc2ccccc2oc1=O)N(Cc1ccccc1)CC1CCCO1 (configuration not stated) | 4 | 13 | -6 | 19 | 17 | 49
CCOc1ccc(NC(=S)NNC(=S)Nc2cccc(C(F)(F)F)c2)cc1 | 51* | 23 | 8 | 3 | 23 | 1
c1csc(CN2CCOCC2)c1 | -2 | 15 | 0 | 5 | 8 | 5
C/C(=N\Nc1ccc(C(=O)O)cc1)c1ccc2c(c1)Nc1ccccc1S2 | 81* | -5 | 28 | 28 | 8 | -13
O=[N+]([O-])c1cccc(/C=C/c2ccc3cccc(O)c3n2)c1 | 84* | 17 | 12 | 11 | 21 | -1

Assay outcomes from PubChem BioAssay.
